Legend:
[1] = target: T1, CDK9/cyclin T1 (Homo sapiens) (UniProt O60563+P50750); details: at 1 µM
[2] = target: T1, CDK9/cyclin T1 (Homo sapiens); details: at 10 µM
[3] = target: Serine/threonine-protein kinase Chk2 (Homo sapiens) (UniProt O96017); details: at 1 µM
[4] = target: Serine/threonine-protein kinase Chk2 (Homo sapiens) (UniProt O96017); details: at 10 µM
[5] = target: Casein kinase I isoform gamma-1 (Homo sapiens) (UniProt Q9HCP0); details: at 1 µM
[6] = target: Casein kinase I isoform gamma-1 (Homo sapiens) (UniProt Q9HCP0); details: at 10 µM
[7] = target: Casein kinase I isoform delta (Homo sapiens) (UniProt P48730); details: at 1 µM
[8] = target: Casein kinase I isoform delta (Homo sapiens) (UniProt P48730); details: at 10 µM
[9] = target: T2, Serine/threonine-protein kinase Chk1 (Homo sapiens) (UniProt O14757); details: at 1 µM
T2 sequence (whole entry): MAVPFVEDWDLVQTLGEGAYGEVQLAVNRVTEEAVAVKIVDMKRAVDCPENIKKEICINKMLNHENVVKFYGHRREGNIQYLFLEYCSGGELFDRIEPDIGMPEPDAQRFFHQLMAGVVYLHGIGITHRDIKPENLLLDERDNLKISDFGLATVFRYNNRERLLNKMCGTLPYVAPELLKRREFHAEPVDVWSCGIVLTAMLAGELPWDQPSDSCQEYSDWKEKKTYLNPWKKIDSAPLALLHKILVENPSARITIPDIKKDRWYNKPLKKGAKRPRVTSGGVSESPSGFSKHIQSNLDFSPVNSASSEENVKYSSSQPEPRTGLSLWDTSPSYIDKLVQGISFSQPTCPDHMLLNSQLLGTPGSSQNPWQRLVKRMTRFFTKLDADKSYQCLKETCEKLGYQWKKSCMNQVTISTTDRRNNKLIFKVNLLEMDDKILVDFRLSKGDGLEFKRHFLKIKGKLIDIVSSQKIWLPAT

[10] = target: T2, Serine/threonine-protein kinase Chk1 (Homo sapiens); details: at 10 µM

Serine/threonine-protein kinase Chk2 (Homo sapiens), sequence (O96017 whole entry, canonical isoform): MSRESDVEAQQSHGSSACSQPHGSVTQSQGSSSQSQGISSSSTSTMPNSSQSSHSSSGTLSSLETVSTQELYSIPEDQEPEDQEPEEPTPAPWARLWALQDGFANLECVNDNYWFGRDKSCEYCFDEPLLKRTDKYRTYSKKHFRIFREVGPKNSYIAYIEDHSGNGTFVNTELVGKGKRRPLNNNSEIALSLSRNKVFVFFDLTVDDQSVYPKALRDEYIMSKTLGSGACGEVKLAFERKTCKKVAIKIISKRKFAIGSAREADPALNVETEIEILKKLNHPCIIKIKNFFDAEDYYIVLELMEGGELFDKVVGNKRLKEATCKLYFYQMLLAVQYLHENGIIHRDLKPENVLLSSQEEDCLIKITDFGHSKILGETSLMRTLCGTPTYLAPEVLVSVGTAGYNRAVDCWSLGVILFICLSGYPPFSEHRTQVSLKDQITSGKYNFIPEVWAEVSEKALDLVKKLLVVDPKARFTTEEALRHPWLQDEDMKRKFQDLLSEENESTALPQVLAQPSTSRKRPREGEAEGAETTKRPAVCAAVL
Casein kinase I isoform delta (Homo sapiens), sequence (P48730 whole entry, looked up, canonical isoform): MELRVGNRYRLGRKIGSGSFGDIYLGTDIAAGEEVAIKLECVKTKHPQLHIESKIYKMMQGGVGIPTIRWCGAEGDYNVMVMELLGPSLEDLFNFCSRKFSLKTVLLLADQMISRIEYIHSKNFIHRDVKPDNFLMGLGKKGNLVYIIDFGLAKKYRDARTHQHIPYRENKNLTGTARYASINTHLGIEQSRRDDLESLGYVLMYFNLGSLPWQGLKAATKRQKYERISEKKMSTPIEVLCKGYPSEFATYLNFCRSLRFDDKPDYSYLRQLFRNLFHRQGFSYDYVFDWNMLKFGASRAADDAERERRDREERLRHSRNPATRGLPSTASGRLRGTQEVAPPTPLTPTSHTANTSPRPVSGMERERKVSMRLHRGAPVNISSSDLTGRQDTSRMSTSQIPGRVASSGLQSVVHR
Casein kinase I isoform gamma-1 (Homo sapiens), sequence (Q9HCP0 whole entry, looked up, canonical isoform): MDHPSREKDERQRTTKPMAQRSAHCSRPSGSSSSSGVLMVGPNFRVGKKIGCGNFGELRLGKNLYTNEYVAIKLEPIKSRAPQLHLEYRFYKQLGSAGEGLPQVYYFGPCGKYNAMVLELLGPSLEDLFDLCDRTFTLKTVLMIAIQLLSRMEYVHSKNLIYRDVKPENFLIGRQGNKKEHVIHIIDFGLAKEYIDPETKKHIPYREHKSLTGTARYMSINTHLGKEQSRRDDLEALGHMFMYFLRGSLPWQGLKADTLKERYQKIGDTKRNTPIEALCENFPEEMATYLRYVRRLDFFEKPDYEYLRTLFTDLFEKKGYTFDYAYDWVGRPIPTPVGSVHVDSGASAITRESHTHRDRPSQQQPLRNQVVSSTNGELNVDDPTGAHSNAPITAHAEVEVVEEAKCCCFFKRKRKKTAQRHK

Row | SMILES | residual activity [1] | residual activity [2] | residual activity [3] | residual activity [4] | residual activity [5] | residual activity [6] | residual activity [7] | residual activity [8] | residual activity [9] | residual activity [10]
1 | O=C1NC(=O)C(c2cn(CCCO)c3ncccc23)=C1c1cnccn1 | 89% | 82% | 88% | 79% | 93% | 90% | 79% | 79% |  | 
2 | Cn1c2ccccc2c2c3c(c4c5ccccc5n(CCC#N)c4c21)CNC3=O |  | 36% | 25% | 15% |  |  | 70% | 48% | 2% | 0%
3 | CCN1/C(=C/C(C)=O)Sc2ccc(OC)cc21 |  |  |  |  | 69% | 21% | 29% | 4% |  | 
4 | COc1ccc(CNC(=O)Nc2ncc([N+](=O)[O-])s2)cc1 |  | 5% |  | 77% |  |  |  |  |  | 
5 | O=c1c(-c2ccc(F)cc2)c(-c2ccncc2)[nH]n1-c1ccc(Cl)cc1 | 100% | 100% | 43% | 33% |  | 62% | 44% | 5% |  | 
6 | NC(=O)c1ccc(-c2nc(-c3ccc4c(c3)OCCO4)c(-c3ccccn3)[nH]2)cc1 |  |  | 92% | 81% | 82% | 83% | 17% | 2% |  | 
7 | COc1cc2nccc(Oc3ccc(NC(=O)Nc4cc(C)on4)c(Cl)c3)c2cc1OC |  | 72% | 79% | 30% |  |  |  |  |  | 
8 | CC(C)N(CCC(=O)c1ccc2ccccc2c1)Cc1ccccc1 |  |  | 100% | 72% | 82% |  |  |  |  | 
9 | CN([C@@H](Cc1ccc(OS(=O)(=O)c2cccc3cnccc23)cc1)C(=O)N1CCN(c2ccccc2)CC1)S(=O)(=O)c1cccc2cnccc12 |  |  |  | 79% |  | 73% |  |  |  | 
10 | O=S(=O)(c1cccc2cnccc12)N1CCCNCC1 | 81% | 29% |  | 54% | 124% | 100% |  |  |  | 
11 | c1ccc(-c2cnc(Nc3ccc(OCCN4CCCC4)cc3)s2)cc1 | 26% | 4% |  |  |  |  | 81% | 54% |  | 
12 | NC(=O)c1cccc(-c2cc(Nc3ccc(OC(F)(F)F)cc3)ncn2)c1 |  | 69% | 95% | 87% | 94% | 63% | 90% | 74% | 99% | 96%

— ChEMBL document CHEMBL2218924, “A broad activity screen in support of a chemogenomic map for kinase signalling research and drug discovery” (Biochem J, 2013)
